The record followed here is PubChem BioAssay (Tox21).

Where “and” joins values, the source holds several entries; their conditions need not be identical. Equal values may be shown once. Results filed as inconclusive are left out. Entries that show only a call come without a potency. The source holds several records for some structures; these can differ, active in one and inactive in another. Calls of active or inactive are those of the source. Calls come from the whole dose curve; as a rule, active = well fitted activation curve with a large enough effect in the repeat runs; inconclusive = weak or mixed curves; inactive = flat fitted curve, though single readings scatter.
Potency is the fitted concentration of half-maximal effect.

This test in a line: A CellTox Green Cytotoxicity Assay to monitor cytotoxicity in HEK293 cells - 40 hour (AID 1224871). Note: nearly all actives have a fitted effect of over 45% in size. As to conditions: CellTox Green fluorescence; series mostly up to 76.8 µM. The source says: National Center for Advancing Translational Sciences [NCATS]
NIH Chemical Genomics Center [NCGC]
U.S. Environmental Protection Agency [EPA]
National Institutes of Environmental Health Sciences [NIEHS]
National Toxicology Program [NTP]
Cell-based models are critical for drug discovery. Determining the natural cytotoxic effects resulting from test compounds is an essential research activity. A CellTox Green Cytotoxicity Assay to monitor cytotoxicity in real time of continues cell culture during 40 hours of the compound treatment was used to screen Tox21 10K library compounds in Hek293 cells. CellTox Green Cytotoxicity Assay is a nonlytic, homogeneous, biofluorescent method to measure cytotoxicity in cell culture after experimental manipulation. The assay system uses a proprietary asymmetric cyanine dye that is excluded from viable cells but preferentially stains the dead cell's DNA. […] Viable cells produce no appreciable increases in fluorescence. Therefore, the fluorescence signal produced by the binding interaction with dead cell DNA is proportional to cytotoxicity.
The mixture of Hek293 cell suspension and reagents were dispensed at 600cells/6 ul/well in 1536-well tissue culture treated black solid bottom plates using a Multidrop dispenser. After the assay plates were incubated at a 37 C/5% CO2 incubator for 5 hours, 23 nL of compounds dissolved in DMSO, positive and negative controls was transferred to the assay plate by a pintool work station. The plates were incubated at 37 C for 40 hours. The fluorescence intensity were measured at 0h, 8h, 16h, 24h, 32h and 40h time points using ViewLux plate reader during compound treatment.
Consider `NC1CCCCC1`, for which the Potency result is “inactive”.
Then `COc1ccc(CN(CCN(C)C)c2ccccn2)cc1`, with “inactive”; and `CN1CCc2cccc3c2[C@H]1Cc1ccc(O)c(O)c1-3`, with 55.5 µM (active) and inactive; and `O=C1NS(=O)(=O)c2ccccc21`, with “inactive”.
For `CCCCNC(=O)NS(=O)(=O)c1ccc(C)cc1` the value was “inactive”.
Then `CCOc1ccc(NC(C)=O)cc1`, with “inactive”; and `CC(=O)CC(c1ccccc1)c1c(O)c2ccccc2oc1=O` (stereo not given), with “inactive”; and `Cc1ccc(S(=O)(=O)O)cc1`, with “inactive”.
For `CS(=O)(=O)OCCCCOS(C)(=O)=O`, the Potency result was “inactive”.
For `O=c1[nH]cnc2c1ncn2[C@H]1CC[C@@H](CO)O1` the value was “inactive”; for `CCN(CC)C(=O)c1cccc(C)c1`, “inactive”.
Regarding `CCCC[P+](CCCC)(CCCC)CCCC`, the Potency entry was “inactive”.
For `O=C(O)CC(O)C(=O)O` (stereo not given) the value was “inactive”; for `OC[C@H]1O[C@H](O[C@]2(CCl)O[C@H](CCl)[C@@H](O)[C@@H]2O)[C@H](O)[C@@H](O)[C@H]1Cl`, “inactive”.
Then `Cn1c(=O)c2c(ncn2C)n(C)c1=O`, with “inactive”; and `CN1CCC[C@H]1c1cccnc1`, with “inactive”.
`NC(=O)n1c(O)c(C(=O)c2cccs2)c2cc(Cl)ccc21`: the Potency entry is “inactive”.
Turning to `O=C1c2c(O)cccc2Cc2cccc(O)c21`, the Potency result is “inactive”.
Then `CCCCCCc1ccc(O)cc1O`, with 49.1 µM (active) and 49 µM (active) and inactive; and `CNNCc1ccc(C(=O)NC(C)C)cc1`, with “inactive”; and `NC(=O)c1cccnc1`, with “inactive”.
For `CN(C)C(=S)SC(=S)N(C)C` the value was 1.59 µM (active) and 3.09 µM (active) and 3.79 µM (active); for `CN(C)CCOC(c1ccccc1)c1ccccc1`, “inactive”.
For `C/C=C/C=C/C(=O)O` the value was “inactive”; for `Cc1ncc([N+](=O)[O-])n1CCO`, “inactive”; for `CC(=O)Nc1c(I)c(NC(C)=O)c(I)c(C(=O)O)c1I`, “inactive”.
For the compound `CN(N=O)C(=O)N[C@@H]1[C@@H](O)[C@H](O)[C@@H](CO)O[C@@H]1O`, the Potency entry was “inactive”.
For `COc1ccc2c(c1)c(CC(=O)O)c(C)n2C(=O)c1ccc(Cl)cc1` the value was “inactive”; for `CCCCOC(=O)c1ccc(O)cc1`, 49.6 µM (active) and inactive.
For `CC1(C)S[C@@H]2[C@H](NC(=O)[C@H](N)c3ccccc3)C(=O)N2[C@H]1C(=O)O` the value was “inactive”; for `O=c1[nH]cc(F)c(=O)[nH]1`, 50.8 µM (active) and inactive; for `Nc1ccc(S(N)(=O)=O)cc1`, “inactive”.
Turning to `CC(C)C(=O)Nc1ccc([N+](=O)[O-])c(C(F)(F)F)c1`, the Potency result is “inactive”.
For `CC(C)NCC(O)c1ccc(O)c(O)c1` (stereo not given) the value was “inactive”; for `C[C@](N)(Cc1ccc(O)c(O)c1)C(=O)O`, “inactive”; for `Nc1ccc2c(c1)CN1C(=O)c3ccccc3C1=N2`, 10.4 µM (active).
For `CC(O)(P(=O)(O)O)P(=O)(O)O` the value was “inactive”.
For `COc1ccc2cc(S(=O)(=O)N[C@H](CC(=O)N[C@H](Cc3ccc(CN4[C@H](C)CCC[C@@H]4C)cc3)C(=O)N(C)C(C)C)c3ccc4c(c3)OCO4)ccc2c1` the value was 52 µM (active).
Take `C1CCC(C(CC2CCCCN2)C2CCCCC2)CC1` (stereo not given): the Potency was 16.9 µM (active).
For the compound `CCOC(N)=O`, the Potency result is “inactive”.
